Experimental findings from PubChem BioAssay AID623911 (Vanderbilt High Throughput Screening Facility, 2012) are described below.

Out of some 2,100 compounds screened, about 770 (37%) were called active. Some of the results follow. A number with no mark means an inactive call.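 The calls were made as follows: active = by-eye trace score of 1 for enhancers or -1 for inhibitors, so actives lie on both sides (some results past the limit were not filed as active); inactive = score 0, or 3 fluorescent, or 4 baseline rise.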

For the assay, the target named is G protein-activated inward rectifier potassium channel 2 (Homo sapiens) + G protein-activated inward rectifier potassium channel 1 (Homo sapiens) (UniProt P48051+P48549). Briefly: GIRK1/2 thallium flux modulators, retest, confirmation, cell-based, HEK293 rmGlu8/hGIRK1/2, FluoZin-2 (AID 623911). To be noted: HEK293 rmGlu8/hGIRK1/2, thallium flux FluoZin-2; actives lie on both sides; glutamate co-added at its EC20 level.
Sequence of G protein-activated inward rectifier potassium channel 2 (Homo sapiens) + G protein-activated inward rectifier potassium channel 1 (Homo sapiens) (P48051 whole entry, looked up): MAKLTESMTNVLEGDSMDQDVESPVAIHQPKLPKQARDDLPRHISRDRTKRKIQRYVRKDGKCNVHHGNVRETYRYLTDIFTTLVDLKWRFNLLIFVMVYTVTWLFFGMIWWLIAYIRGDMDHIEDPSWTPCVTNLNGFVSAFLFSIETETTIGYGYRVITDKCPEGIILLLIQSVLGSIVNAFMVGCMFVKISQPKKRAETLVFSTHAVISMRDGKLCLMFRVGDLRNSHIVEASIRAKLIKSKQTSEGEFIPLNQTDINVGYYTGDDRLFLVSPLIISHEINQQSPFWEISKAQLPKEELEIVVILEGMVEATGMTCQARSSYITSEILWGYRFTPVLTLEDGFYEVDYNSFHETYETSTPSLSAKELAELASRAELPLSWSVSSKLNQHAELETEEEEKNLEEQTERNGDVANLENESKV
Sequence of G protein-activated inward rectifier potassium channel 2 (Homo sapiens) + G protein-activated inward rectifier potassium channel 1 (Homo sapiens) (P48549 whole entry, looked up): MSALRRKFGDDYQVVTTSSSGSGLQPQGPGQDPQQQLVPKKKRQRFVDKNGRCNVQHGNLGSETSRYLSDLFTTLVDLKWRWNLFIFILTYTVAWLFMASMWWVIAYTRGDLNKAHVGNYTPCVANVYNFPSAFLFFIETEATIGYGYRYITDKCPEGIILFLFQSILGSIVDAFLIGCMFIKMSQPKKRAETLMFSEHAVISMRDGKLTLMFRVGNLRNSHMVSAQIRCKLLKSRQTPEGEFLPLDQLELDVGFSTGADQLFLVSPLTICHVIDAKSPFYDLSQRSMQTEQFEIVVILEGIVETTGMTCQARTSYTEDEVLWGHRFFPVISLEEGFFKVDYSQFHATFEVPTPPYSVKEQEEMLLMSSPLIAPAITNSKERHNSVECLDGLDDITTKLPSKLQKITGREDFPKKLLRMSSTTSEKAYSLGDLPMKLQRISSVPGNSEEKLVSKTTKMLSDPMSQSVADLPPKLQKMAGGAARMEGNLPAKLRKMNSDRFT
Turning to `Cc1cc(C(=O)CSc2n[nH]c(N)n2)c(C)n1-c1cc(F)ccc1F`, the manual score is 0. For `Cc1ccc(-c2[nH]nc3c2C(c2ccoc2)C(C#N)=C(N)O3)cc1C` (stereo not drawn) the value was 0; for `CC1(C)CC2CC(C)(CN2C(=S)NC(=O)c2ccccc2Cl)C1` (stereo not drawn), 1 (active); for `CN(C)S(=O)(=O)c1cc(NC(=O)COC(=O)c2ccc3c(c2)OCO3)ccc1Cl`, 0.5.

As for `COC(=O)c1ccc(CSc2nc3c(c(=O)n2-c2ccc(F)cc2)SCC3)o1`, the manual score is 0.

Take `COc1cccc(NC(=O)NC2(C(F)(F)F)Oc3ccccc3O2)c1`: the manual score was 0. To `COc1cccc(C(=O)Nc2nc(-c3ccccc3)c(-c3ccccc3)o2)c1` belongs 1 (active); to `CCC1CCCCN1C(=S)NC(=O)c1ccc([N+](=O)[O-])cc1` (stereo not drawn), 1 (active); to `CCCCC(=O)N1CCCC(c2nc3c(nnn3Cc3cc(C)ccc3C)c(=O)[nH]2)C1` (stereo not drawn), 0. As to `C=C(C)CNC(=S)N/N=C1\CCCCc2ccccc21`, the manual score is 0. For `O=C(N/N=C/c1ccc([N+](=O)[O-])s1)c1cccc(Br)c1`, the manual score is 0. For `CCOc1ccc(-n2c(SC(C)C(=O)OC)nc3c(c2=O)SCC3)cc1` (stereo not drawn), the manual score is -1 (active). To `COC(=O)c1ccccc1NC(=S)NC(=O)COc1ccc(C)cc1` belongs 0; to `N=c1c2c(-c3ccccc3)c(-c3ccccc3)n(Cc3ccccc3)c2ncn1CCCO`, -1 (active).

Regarding `O=C(Nc1nnc(-c2ccc(Cl)cc2)o1)c1cccc(N2C(=O)CCC2=O)c1`, the manual score was -1 (active). To `CSCSC1=C(C#N)C(c2ccc(Cl)cc2)C(C(C)=O)=C(C)N1` (stereo not drawn) belongs 0; to `CCOc1ccc(NC(=O)NC23CC4CC(CC(C4)C2)C3)cc1`, 1 (active); to `COc1cc2c(C(=O)N3CCN(C4CCCCC4)CC3)cn(CC(C)C)c(=O)c2cc1OC`, -1 (active). For `COc1cccc(OCCc2c(C)n[nH]c2C)c1` the value was 0; for `O=c1c2cccnc2[nH]c(=S)n1Cc1ccccc1`, 0. As to `Cc1ccc(NC(=O)C(c2ccccc2)C2CCCC2)cc1` (stereo not drawn), the manual score was 0. For `N#CC1=C(N)Oc2n[nH]c(-c3cccs3)c2C1c1ccco1` (stereo not drawn) the value was 3. To `Cc1ccc2c(Cl)cc(Cl)c(OCC(=O)NCc3ccco3)c2n1` belongs 1 (active). For the compound `CC(C)Cn1cnc2c(c(-c3ccccc3)c(-c3ccccc3)n2Cc2ccco2)c1=N`, the manual score was -1 (active). To `O=C(CN1CCN(Cc2ccccc2)CC1)Nc1cccc(C(F)(F)F)c1` belongs 0; to `CCNC(=O)NC(=O)COC(=O)CCCSc1nc2ccccc2[nH]1`, 0; to `C/C(=N\NC(=S)Nc1ccc(F)cc1)c1ccc2c(c1)OCCO2`, 1 (active). For the compound `COCC(C)OC(=O)c1c(N)n(CC(C)C)c2nc3ccccc3nc12` (stereo not drawn), the manual score was 0.

Take `O=C(NNC(=O)c1cccnc1SCc1cccc([N+](=O)[O-])c1)c1cccnc1`: the manual score was 0. To `CCN(CC)CC(O)COc1ccccc1C(=O)CCc1ccccc1` (stereo not drawn) belongs -1 (active); to `O=C(Nc1ccc(OCC(=O)N2CCC(Cc3ccccc3)CC2)cc1)c1ccco1`, 0. In the case of `O=C(CSc1nc(-c2ccccc2)cc(C(F)(F)F)n1)NCCN1CCOCC1`, the manual score is 0. Turning to `CC(=O)Nc1ccc(SCC(=O)c2cc(C)n(-c3ccccc3F)c2C)cc1`, the manual score was 0. For `CCCCCn1c(NCc2ccco2)nc2ccccc21`, the manual score is -1 (active). For `Cc1ccc(-c2cc(-c3cccs3)[nH]n2)c(O)c1` the value was 0; for `O=C(N/N=C\c1cc(Br)c(Br)o1)c1cncc(Br)c1`, 1 (active); for `Cc1ccc(CN2C3=NCCCN3c3ccccc32)cc1`, -1 (active).

Regarding `CCN(C(=O)CN1CCN(c2ccccc2O)CC1)c1c(N)n(Cc2ccccc2)c(=O)[nH]c1=O`, the manual score is 0. For `CCN1CCN(C(=O)c2ccc3c(=O)n(C4CCCC4)c(=S)[nH]c3c2)CC1` the value was 0; for `CS(=O)(=O)N(CC(=O)NCc1ccco1)c1ccc(Cl)c(C(F)(F)F)c1`, 0; for `CC(=O)c1c(C)[nH]c(C(=O)CSc2ncnc3sc(-c4ccccc4)cc23)c1C`, 1 (active). To `CCCN(CCC)C(=O)CSc1nc2ccccc2c(=O)n1C1CCCC1` belongs -1 (active); to `CCc1ccc(C2=NN(c3ccc(S(N)(=O)=O)cc3)C(c3ccc(F)cc3)C2)cc1` (stereo not drawn), 0; to `CCC1(c2ccc(Cl)cc2)NC(=S)N(c2ccccc2)N1` (stereo not drawn), 1 (active).

For `O=c1c2cc(Cl)ccc2[nH]c(=S)n1Cc1ccco1`, the manual score was 1 (active).

Regarding `CC(=O)Nc1ccc(S(=O)(=O)NC(C(=O)O)C2=CCC=CC2)cc1` (stereo not drawn), the manual score is 0. `Cc1ccc(C(C(=O)NC2CCCC2)N2CCCC(C)C2)cc1` (stereo not drawn): the manual score was -1 (active). To `N#CC(c1cccc(Cl)c1)c1ccc2c(C(F)(F)F)cc(C(F)(F)F)nc2n1` (stereo not drawn) belongs 0; to `Cc1cc([N+](=O)[O-])ccc1-c1ccc(C2Nc3ccccc3C(=O)N2O)o1` (stereo not drawn), 0; to `O=C(Nc1ccc(N2CCCCC2)c(Cl)c1)c1ncn[nH]1`, 0.

As to `CC(C)CNC(=S)NC(=O)c1ccc(Cl)cc1Cl`, the manual score was 1 (active).

Turning to `COC(=O)[C@H](CC(C)C)NC(=O)Nc1ccc2c(c1)OCCO2`, the manual score was 0. Regarding `CS(=O)(=O)c1ccc2nc(NC(=O)C3C4C=CC(C4)C3C(=O)O)sc2c1` (stereo not drawn), the manual score is 0.

On to `COC(=O)c1nc(NC(C)=O)n[nH]1`, for which the manual score is 0.

Consider `Cc1ccc(C(=O)NC2(C(F)(F)F)N=C3SCCN3C2=O)cc1` (stereo not drawn), for which the manual score is 0. To `O=C(NNC(=O)c1cccs1)Nc1cccc(Cl)c1` belongs 1 (active); to `C=CCn1c(N)c(C(=O)OC(C)(C)C)c2nc3ccccc3nc21`, 0. For `CCc1nc(SCC(=O)N2CC(=O)Nc3ccccc32)c2c(C)c(C)sc2n1` the value was 1 (active). For `Cc1cccc2c1nc(-c1ccccc1)n1cnnc21` the value was 0; for `Cn1c2ccccc2c2cc(C(=O)NNS(=O)(=O)c3ccc(F)cc3)sc21`, 0.

`Oc1c(C=NCc2ccncc2)sc2ccccc12`: the manual score was 1 (active). For the compound `Cc1cc(=S)[nH]c2c(C)cccc12`, the manual score is 1 (active). In the case of `Clc1ccc(Cl)c(OCc2cc(-c3ccccc3Cl)on2)c1`, the manual score was 0. For `CCN(CC)C(=O)CSc1nnc(NC(=O)CCc2ccccc2)s1` the value was 0. To `COC(=O)CSc1nc2ncccc2[nH]1` belongs 0; to `CCC(Sc1ccc2nnc(-c3ccc(F)cc3)n2n1)C(=O)OC` (stereo not drawn), 0; to `COc1cccc(NC(=O)COc2ccc(C)cc2)c1`, 0. To `CCOC(=O)N1CCN(c2ccc3nnnn3n2)CC1` belongs 0. With `CCCCc1cc(=O)oc2cc(C)cc(O)c12`, the manual score is -1 (active). With `Cc1ccccc1/C=c1\s/c(=C\C(=O)C(C)(C)C)[nH]c1=O`, the manual score is 0. For `Cc1cc(C)n(-c2ccc(C(=O)OCC(=O)Nc3ccc(Cl)c(S(=O)(=O)N(C)C)c3)cc2)n1` the value was 1 (active); for `Cc1onc(-c2c(F)cccc2Cl)c1C(=O)OCn1nnc2ccccc2c1=O`, -1 (active); for `CCn1c2ccccc2c2cc(/C=N/n3cn[nH]c3=S)ccc21`, 0.
